Data from PubChem BioAssay (Tox21).
Where “and” joins values, the source holds several entries; their conditions need not be identical. Identical values can stand only once. Records with an inconclusive call do not appear. Calls of active or inactive are those of the source. Unless noted, calls follow the shape of the dose curve; as a rule, active = well fitted curve in the direction sought with a large enough effect in the repeat runs; inconclusive = weak or mixed curves; inactive = no such curve, though single readings can be large; an effect the other way counts as inactive or inconclusive.

How the values were obtained:
[1] = qHTS assay for small molecules that induce genotoxicity in human embryonic kidney cells expressing luciferase-tagged ATAD5 (AID 651632); also: nearly all actives have a fitted effect of over 15% in size; also: potency is read from the fitted curve at half-maximal effect
Summary of the method: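 Reporter cells (HEK293T) express luciferase-tagged ATAD5, a protein that accumulates after DNA damage. Treat 16 hr at 37C/5% CO2, add Amplite, wait 30 min at RT, and read luminescence.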

[2] = qHTS assay for small molecule agonists of the p53 signaling pathway - cell viability (AID 651633; calls by dose curve; also: nearly all actives have a fitted effect of over 30% in size; also: potency is read from the fitted curve at half-maximal effect)
Summary of the method: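 p53RE-bla cells, seeded at 4,000 per well and rested 5 h at 37 C/5% CO2, received compounds in DMSO for 16 h at 37 C. CellTiter-Glo was then added, and luminescence was read after 30 min at room temperature to gauge cytotoxicity.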

[3] = qHTS assay for small molecules that induce genotoxicity in human embryonic kidney cells expressing luciferase-tagged ATAD5 - cell viability (AID 651634; calls by dose curve; also: nearly all actives have a fitted effect of over 25% in size; also: potency is read from the fitted curve at half-maximal effect)
Summary of the method: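 Seeding of 2,000 HEK293T ATAD5-luciferase cells per well preceded pin-tool compound transfer. Plates sat 15.5 hr at 37C under 5% CO2, then fluorescence was read after 30 min with CellTiter-Fluor.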

[4] = qHTS assay to test for compound auto fluorescence at 590 nm (red) in HepG2 cells (AID 720674); also: % is scaled to controls: 0 for no effect and ±100 for the full control effect
Summary of the method: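 Rose Bengal sodium served as the red fluorophore standard. HepG2 monolayers (overnight attachment, MEM with 10% FBS) were exposed to test compounds for 1 hr at 37 C and read at Ex 540/Em 590 nm.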

[5] = qHTS assay to test for compound auto fluorescence at 535 nm (green) in HepG2 cells (AID 720675); also: % is scaled to controls: 0 for no effect and ±100 for the full control effect
[6] = qHTS assay to test for compound auto fluorescence at 460 nm (blue) in HEK293 cells (AID 720678); also: % is scaled to controls: 0 for no effect and ±100 for the full control effect
Summary of the method: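 After cell attachment (4-5 hr, 37C), compounds were pinned onto HEK293 monolayers in 10% dialyzed FBS medium. The blue channel (405/460 nm) was read following overnight culture. Equivalency was calculated against triamterene.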

[7] = qHTS assay to test for compound auto fluorescence at 590 nm (red) in HEK293 cells (AID 720679); also: % is scaled to controls: 0 for no effect and ±100 for the full control effect
Summary of the method: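 Plates of HEK293 cells (10% dialyzed FBS) are treated with 23 nL compound or DMSO vehicle after a 4-5 hr attachment period, incubated overnight at 37C, and read for red fluorescence at 540/590nm.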

[8] = qHTS assay to test for compound auto fluorescence at 535 nm (green) in HEK293 cells (AID 720680); also: % is scaled to controls: 0 for no effect and ±100 for the full control effect
[9] = qHTS assay to test for compound auto fluorescence at 460 nm (blue) in HEK293 cell free culture (AID 720681); also: % is scaled to controls: 0 for no effect and ±100 for the full control effect
Summary of the method: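 Test compounds were pinned into cell-free culture medium (DMEM with 10% FBS) and fluorescence was read directly at Ex/Em 405/460 nm. Signals were expressed as fluorescence equivalents of triamterene, with DMSO vehicle as control.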

[10] = qHTS assay to test for compound auto fluorescence at 535 nm (green) in HEK293 cell free culture (AID 720682); also: % is scaled to controls: 0 for no effect and ±100 for the full control effect
Summary of the method: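 Green-channel intensity (Ex/Em 485/535 nm) was recorded from compound-treated wells containing only DMEM with 10% FBS. Fluorescein provided the equivalency standard.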

[11] = qHTS assay to test for compound auto fluorescence at 590 nm (red) in HEK293 cell free culture (AID 720683); also: % is scaled to controls: 0 for no effect and ±100 for the full control effect
Summary of the method: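 Tox21 10K library compounds were pinned into cell-free DMEM with 10% FBS and fluorescence was read at excitation 540 nm. Activity is expressed as Rose Bengal sodium equivalency.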

[12] = qHTS assay to test for compound auto fluorescence at 590 nm (red) in HepG2 cell free culture (AID 720684); also: % is scaled to controls: 0 for no effect and ±100 for the full control effect
Summary of the method: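 Measured in medium alone (MEM containing 10% FBS) following pintool addition of compound; emission at 590 nm with 540 nm excitation, referenced to Rose Bengal sodium.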

[13] = qHTS assay to test for compound auto fluorescence at 535 nm (green) in HepG2 cell free culture (AID 720686); also: % is scaled to controls: 0 for no effect and ±100 for the full control effect
[14] = qHTS assay to test for compound auto fluorescence at 460 nm (blue) in HepG2 cells (AID 720687); also: % is scaled to controls: 0 for no effect and ±100 for the full control effect
Summary of the method: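 Cells (2,000/well in MEM with 10% FBS) attached overnight at 37 C, then were exposed to compound or DMSO for 1 hr at 37 C, 5% CO2. Fluorescence read at Ex/Em 405/460 nm, expressed as triamterene-equivalent signal.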

[15] = qHTS assay for small molecule disruptors of the mitochondrial membrane potential - cell viability (AID 720634; calls by dose curve; also: nearly all actives have a fitted effect of over 20% in size; also: potency is read from the fitted curve at half-maximal effect)
Summary of the method: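 Measuring cytotoxicity alongside mitochondrial potential, the screen quantified ATP by luminescence in HepG2 cells after 1 hr compound incubation and a 30 min room-temperature CellTiter-Glo step.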

[16] = qHTS assay to test for compound auto fluorescence at 460 nm (blue) in HepG2 cell free culture (AID 720685); also: % is scaled to controls: 0 for no effect and ±100 for the full control effect
Summary of the method: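 Compound (23 nL) or DMSO pinned into cell-free MEM with 10% FBS; blue fluorescence read at 405/460 nm excitation/emission, expressed as auto-fluorescence equivalency to triamterene.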

[17] = target: Glucocorticoid receptor (Homo sapiens) (UniProt P04150); assay: qHTS assay to identify small molecule agonists of the glucocorticoid receptor (GR) signaling pathway (AID 720691; active = well fitted activation curve with a large enough effect in the signal ratio in the repeat runs, not every such curve was filed as active; the % refers to the signal ratio; also: % is scaled to controls: 0 for no effect and ±100 for the full control effect); settings: GR-bla HeLa, beta-lactamase reporter ratio, 18 h; activation: at 62.4 µM (top of the series)
Glucocorticoid receptor (Homo sapiens), sequence (P04150 whole entry, looked up): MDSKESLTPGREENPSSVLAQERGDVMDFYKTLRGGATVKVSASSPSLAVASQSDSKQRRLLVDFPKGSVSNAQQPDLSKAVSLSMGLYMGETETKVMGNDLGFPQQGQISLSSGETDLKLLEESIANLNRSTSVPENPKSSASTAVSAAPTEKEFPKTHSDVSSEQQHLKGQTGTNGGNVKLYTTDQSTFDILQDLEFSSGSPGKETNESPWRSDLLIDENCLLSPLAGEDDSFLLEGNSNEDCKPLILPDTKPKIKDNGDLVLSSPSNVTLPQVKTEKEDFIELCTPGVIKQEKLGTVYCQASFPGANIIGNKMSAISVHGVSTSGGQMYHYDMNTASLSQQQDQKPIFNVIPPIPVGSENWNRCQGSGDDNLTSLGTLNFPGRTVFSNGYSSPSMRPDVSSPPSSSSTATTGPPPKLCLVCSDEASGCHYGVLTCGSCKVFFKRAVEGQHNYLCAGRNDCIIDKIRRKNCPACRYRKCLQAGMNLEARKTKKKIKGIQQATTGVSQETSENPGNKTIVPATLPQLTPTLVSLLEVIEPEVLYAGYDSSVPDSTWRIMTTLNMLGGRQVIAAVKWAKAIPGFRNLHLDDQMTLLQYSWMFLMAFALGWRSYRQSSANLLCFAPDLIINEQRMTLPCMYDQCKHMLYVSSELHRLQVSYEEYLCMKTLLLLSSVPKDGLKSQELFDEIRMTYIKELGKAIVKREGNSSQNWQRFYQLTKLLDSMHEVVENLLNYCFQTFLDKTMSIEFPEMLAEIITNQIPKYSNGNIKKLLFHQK
Summary of the method: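 Reporter read-out: fluorescence intensity following 2 h room-temperature LiveBLAzer B/G FRET substrate loading. Prior step: GR-bla HeLa cells held 4 h, then treated 18 h at 37 C.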

[18] = qHTS assay for small molecule disruptors of the mitochondrial membrane potential (AID 720635); also: potency is read from the fitted curve at half-maximal effect
Summary of the method: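 HepG2 cells (2,000/well) attached overnight at 37C, then took compound for 1 hr at 37C, 5% CO2. Mito-MPS dye was added for 30 min; fluorescence was read at 490/535 nm (monomers) and 540/590 nm (aggregates).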

[19] = target: Glucocorticoid receptor (Homo sapiens) (UniProt P04150); assay: qHTS assay to identify small molecule antagonists of the glucocorticoid receptor (GR) signaling pathway (AID 720692; active = well fitted inhibition curve with a large enough effect in the signal ratio in the repeat runs, not every such curve was filed as active; the % refers to the signal ratio; also: potency is read from the fitted curve at half-maximal effect)
Summary of the method: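 Dexamethasone (5 nM final) stimulated a stably integrated GRE-beta-lactamase reporter in HeLa cells during 18 h co-incubation with compounds; signal was quantified as fluorescence intensity of B/G FRET substrate after 2 h.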

CC(C)(C)C(=O)OCOC(=O)C1N2C(=O)CC2S(=O)(=O)C1(C)C (configuration not stated)
inactive: Potency [1] | Potency [2] | Potency [3] | Potency [4] | Potency [5] | Potency [6] | Potency [7] | outcome [8] | Potency [9] | outcome [10] | Potency [11] | Potency [12] | Potency [13] | Potency [14]

CNCc1cc(F)ccc1Oc1ccc(Cl)c(Cl)c1
inactive: Potency [1] | Potency [2] | Potency [3] | Potency [15] | Potency [4] | Potency [6] | Potency [7] | outcome [8] | Potency [9] | outcome [10] | Potency [11] | Potency [12] | Potency [16] | Potency [13] | Potency [14] | Potency [17]

CCCCN1CCCC[C@H]1C(=O)Nc1c(C)cccc1C
inactive: Potency [1] | Potency [2] | Potency [3] | Potency [15] | Potency [4] | Potency [5] | Potency [6] | Potency [7] | outcome [8] | Potency [9] | outcome [10] | Potency [11] | Potency [12] | Potency [16] | Potency [13] | Potency [14]

CCCCCCOC(=O)c1ccc(O)cc1
active: Potency [1] 21.7 µM and 19.3 µM | Potency [15] 27.3 µM and 17.2 µM | Potency [18] 6.12 µM and 8.63 µM
inactive: Potency [2] | Potency [3] | Potency [4] | Potency [6] | outcome [8] | Potency [9] | outcome [10] | Potency [11] | Potency [12] | Potency [16] | Potency [13] | Potency [14] | Potency [17]

C=CC(=O)OCC(CO)(COC(=O)C=C)COC(=O)C=C
active: Potency [1] 4.87 µM and 5.45 µM | Potency [2] 4.34 µM | Potency [3] 12.2 µM and 15.4 µM
inactive: Potency [4] | Potency [5] | Potency [6] | outcome [8] | Potency [9] | outcome [10] | Potency [11] | Potency [12] | Potency [16] | Potency [13] | Potency [14]

CN(C)c1ccc(SC#N)cc1
inactive: Potency [1] | Potency [2] | Potency [3] | Potency [15] | Potency [4] | Potency [5] | Potency [6] | Potency [7] | outcome [8] | Potency [9] | outcome [10] | Potency [11] | Potency [12] | Potency [16] | Potency [13] | Potency [14] | Potency [17]

Cc1onc(-c2ccccc2Cl)c1C(=O)N[C@@H]1C(=O)N2[C@@H]1SC(C)(C)[C@@H]2C(=O)O
inactive: Potency [1] | Potency [2] | Potency [3] | Potency [15] | fluorescence, relative to Rose Bengal [4] -0.424% [at 18.6 µM] | fluorescence, % of fluorescein control [5] -0.13% [at 18.6 µM] | fluorescence, % of triamterene [6] -0.0411% [at 18.6 µM] | fluorescence, % of fluorescent control [7] 0.844% [at 18.6 µM] | fluorescence, % of fluorescein [8] 0.0884% [at 18.6 µM] | fluorescence, % of fluorescent control [9] 0.0563% [at 18.6 µM] | activity change [10] 0.0013% [at 18.6 µM] | fluorescence, % of Rose Bengal [12] -0.203% [at 18.6 µM] | fluorescence, % of fluorescent control [16] 0.0226% [at 18.6 µM] | fluorescence, % of fluorescein control [13] 0.101% [at 18.6 µM] | fluorescence, % of fluorescent control [14] 0.0164% [at 18.6 µM] | Potency [17]

Oc1ccc(C2(c3ccc(O)cc3)CC3CC2C2CCCC32)cc1 (configuration not stated)
active: Potency [2] 58.7 µM | Potency [18] 33 µM | Potency [19] 18.7 µM
inactive: Potency [1] | Potency [15] | Potency [4] | Potency [5] | Potency [6] | Potency [7] | outcome [8] | Potency [9] | outcome [10] | Potency [11] | Potency [12] | Potency [16] | Potency [13] | Potency [14]

Clc1ccc2n[nH]nc2c1
inactive: Potency [1] | Potency [2] | Potency [3] | Potency [15] | Potency [4] | Potency [5] | Potency [6] | Potency [7] | outcome [8] | Potency [9] | outcome [10] | Potency [11] | Potency [12] | Potency [16] | Potency [14] | Potency [17]

NNc1nc(-c2ccc([N+](=O)[O-])cc2)cs1
active: Potency [3] 24.3 µM | Potency [15] 17.2 µM | Potency [18] 1.37 µM
inactive: Potency [1] | Potency [4] | Potency [5] | Potency [6] | Potency [7] | outcome [8] | Potency [9] | outcome [10] | Potency [12] | Potency [16] | Potency [13] | Potency [14]

CSc1ccc2c(c1)C(N1CCN(C)CC1)Cc1ccccc1S2 (configuration not stated)
inactive: Potency [1] | Potency [15] | Potency [4] | Potency [5] | Potency [6] | Potency [7] | outcome [8] | Potency [9] | outcome [10] | Potency [11] | Potency [12] | Potency [14]

CCCCCCCCCOC(=O)c1ccc(O)cc1
active: Potency [2] 60.3 µM | Potency [18] 4.27 µM
inactive: Potency [1] | Potency [4] | Potency [5] | Potency [6] | Potency [7] | outcome [8] | Potency [9] | outcome [10] | Potency [12] | Potency [16] | Potency [13] | Potency [14]

O=[N+]([O-])c1cc([N+](=O)[O-])c2ccc(S(=O)(=O)O)cc2c1O
active: Potency [3] 21.6 µM
inactive: Potency [2] | Potency [15] | Potency [18] | Potency [4] | Potency [5] | Potency [6] | Potency [7] | outcome [8] | Potency [9] | outcome [10] | Potency [11] | Potency [12] | Potency [16] | Potency [13] | Potency [14]

O=C1CCCCCN1SSN1CCCCCC1=O
inactive: Potency [1] | Potency [2] | Potency [15] | Potency [4] | Potency [5] | Potency [6] | Potency [9] | outcome [10] | Potency [11] | Potency [12] | Potency [16] | Potency [13] | Potency [14]
